Test systems include NCI-H23 lung; HOP-62 NSCLC; NCI-H460 lung; HOP-92 NSCLC; NCI-H522 lung; A549/ATCC NSCLC; 786-0 renal; COLO 205 colon; DU-145 prostate; K-562 leukemia; MALME-3M melanoma; MDA-MB-231 breast; RXF 393 renal; SF-268 CNS; SF-295 CNS; SF-539 CNS; UACC-257 melanoma; M14 melanoma; HCT-15 colon.
Holding throughout (assay): NCI-60 one-dose screen, 48 h (100 = growth as untreated, 0 = no growth, -100 = all killed)
What all share (conditions): 10 µM unless noted

This is part of a sample that, as a whole, favours compounds with a hit. Of some 83,000 tested, about 20% had one in any assay.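 Interpretation: 100, growth as untreated; towards 0, rising growth inhibition; 0, no net growth; 0 to -100, cell death. Compounds scoring below 10 were considered active.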 Unmarked numbers belong to inactive results. Activity calls are given as the source filed them.

With `O=c1oc2ccc(I)cc2c(=O)n1-c1ccc(F)cc1F`, the growth in the experiment on NCI-H23 lung is 6.34% (active); in the experiment on HOP-62 NSCLC it was 2.25% (active); with NCI-H460 lung, 6.35% (active); in the experiment with HOP-92 NSCLC it was -29.9% (active); in the experiment on NCI-H522 lung it was -7.49% (active); in the experiment with A549/ATCC NSCLC, 6.11% (active). The growth was 21.3% in the experiment on 786-0 renal; 104% in the experiment on COLO 205 colon; 15.5% with DU-145 prostate; 7.26% (active) in the experiment with K-562 leukemia; -21% (active) with MALME-3M melanoma; 33.3% in the experiment on MDA-MB-231 breast. In addition, the growth in the experiment with RXF 393 renal was 11.1%; in the experiment with SF-268 CNS it was 9.2% (active); in the experiment with SF-295 CNS it was 3.91% (active); with SF-539 CNS, 13.7%; in the experiment on UACC-257 melanoma it was -4.46% (active); in the experiment with M14 melanoma, 21%. The growth with HCT-15 colon is 15.6%.
Take `COc1ccc(C2NCCc3c2[nH]c2ccccc32)cc1CN1CCN(c2ccc(F)cc2)CC1` (stereo not given): the growth is 64.8% in the experiment with NCI-H23 lung; 63.4% in the experiment with HOP-62 NSCLC; 5.7% (active) in the experiment on NCI-H460 lung; -18.7% (active) in the experiment with HOP-92 NSCLC; 40.8% in the experiment on NCI-H522 lung; 63.7% in the experiment on A549/ATCC NSCLC. For the same molecule, the growth in the experiment with 786-0 renal was 51%; in the experiment with COLO 205 colon, 47.6%; in the experiment on DU-145 prostate, 78.5%; in the experiment on K-562 leukemia, 17%; in the experiment with MDA-MB-231 breast, -32.5% (active); in the experiment with RXF 393 renal, -9.51% (active). Besides, the growth is 76.4% with SF-268 CNS; -67.2% (active) in the experiment with SF-295 CNS; 58.8% in the experiment with SF-539 CNS; -39.9% (active) in the experiment on UACC-257 melanoma; -30% (active) in the experiment on M14 melanoma; 8.26% (active) with HCT-15 colon.
As for `Cn1c(=O)n(C)c2cc(CNCCNc3ccnc4cc(Cl)ccc34)ccc21`, the growth is 95.3% in the experiment with NCI-H23 lung; 78.1% with HOP-62 NSCLC; 2.02% (active) in the experiment with NCI-H460 lung; 55.9% in the experiment with HOP-92 NSCLC; 94.9% in the experiment on NCI-H522 lung; 70.3% with A549/ATCC NSCLC. Besides, the growth was 1.49% (active) in the experiment with 786-0 renal; 55.1% in the experiment with COLO 205 colon; 74.8% in the experiment on DU-145 prostate; 5.18% (active) in the experiment on K-562 leukemia; 43.6% with MALME-3M melanoma; 62.5% in the experiment with MDA-MB-231 breast. Moreover, the growth is 52.1% in the experiment with RXF 393 renal; 97.9% in the experiment with SF-268 CNS; -69.4% (active) in the experiment with SF-295 CNS; 58.9% with SF-539 CNS; -61.8% (active) with UACC-257 melanoma; -52.8% (active) in the experiment with M14 melanoma. The growth in the experiment with HCT-15 colon was 9.62% (active).
Take `CCCCNc1nc(NC(C)(C)C)nc(NC(C)(C)C)n1`: the growth was 47.9% in the experiment with NCI-H23 lung; 84.1% in the experiment with HOP-62 NSCLC; 82.5% with NCI-H460 lung; 48.6% with HOP-92 NSCLC; 52.8% in the experiment with NCI-H522 lung; 56.3% with A549/ATCC NSCLC. The growth in the experiment on 786-0 renal is 48.2%; in the experiment with COLO 205 colon, 63.5%; in the experiment on DU-145 prostate, 74.6%; in the experiment with K-562 leukemia it was 20.8%; in the experiment with MALME-3M melanoma, 87.3%; in the experiment on MDA-MB-231 breast, 72%. Also, the growth in the experiment on RXF 393 renal was -7.69% (active); in the experiment on SF-268 CNS, 91.7%; with SF-295 CNS, -19.5% (active); in the experiment on SF-539 CNS, 51%; with UACC-257 melanoma, 81%; in the experiment on M14 melanoma, 57.5%. In the experiment on HCT-15 colon, the growth is 57.6%.
With `O=c1c2cc(F)ccc2sc2c(NCCCNCCO)nc3ccc(Cl)cc3c12`, the growth was 81.6% with NCI-H23 lung; 61% in the experiment with HOP-62 NSCLC; -53.8% (active) in the experiment on NCI-H460 lung; 36.8% in the experiment on HOP-92 NSCLC; 49.1% with NCI-H522 lung; 57.7% with A549/ATCC NSCLC. Also, the growth in the experiment with 786-0 renal is 58.8%; with COLO 205 colon, 3.05% (active); in the experiment on DU-145 prostate it was 37.7%; in the experiment on K-562 leukemia it was -25.8% (active); in the experiment with MALME-3M melanoma it was 106%; in the experiment with MDA-MB-231 breast it was 22.5%. Besides, the growth was 61.1% in the experiment with RXF 393 renal; 47.9% with SF-268 CNS; 91.3% in the experiment on SF-295 CNS; 84.8% with SF-539 CNS; 97.9% in the experiment on UACC-257 melanoma; 33.4% in the experiment on M14 melanoma. Further, the growth in the experiment with HCT-15 colon was 51.2%.
Consider `Nc1nc(-c2cnccn2)nn1-c1nc2ccccc2s1`, for which the growth in the experiment with NCI-H23 lung is 95.2%; in the experiment on HOP-62 NSCLC, 95.4%; in the experiment with NCI-H460 lung, 104%; with HOP-92 NSCLC, 106%; with NCI-H522 lung it was 88.4%; in the experiment on A549/ATCC NSCLC it was 92.7%. Besides, the growth in the experiment with 786-0 renal was 102%; in the experiment on COLO 205 colon, 111%; in the experiment with DU-145 prostate, 106%; in the experiment with K-562 leukemia, 93.9%; with MALME-3M melanoma, 104%; with MDA-MB-231 breast, 95.4%. Further, the growth was 110% in the experiment with RXF 393 renal; 99.2% in the experiment on SF-268 CNS; 103% in the experiment on SF-295 CNS; 101% in the experiment with SF-539 CNS; 99.1% in the experiment on UACC-257 melanoma; 99.2% in the experiment with M14 melanoma. Besides, the growth with HCT-15 colon was 103%.
`CCCCCCC(O)(c1ccc(F)cc1)C(CN1CCOCC1)c1ccccc1` (stereo not given): the growth with NCI-H23 lung is 25.4%; in the experiment on HOP-62 NSCLC it was 56.9%; in the experiment on NCI-H460 lung, 16.1%; in the experiment with HOP-92 NSCLC, -16.1% (active); with NCI-H522 lung it was 26.9%; with A549/ATCC NSCLC, 23.9%. For the same molecule, the growth in the experiment on 786-0 renal is 44.9%; with COLO 205 colon, -21.7% (active); in the experiment on DU-145 prostate it was 51.7%; in the experiment with K-562 leukemia, 12.9%; in the experiment on MALME-3M melanoma it was 24.5%; with MDA-MB-231 breast it was 26.2%. Further, the growth is 20.6% in the experiment on RXF 393 renal; 47.4% with SF-268 CNS; -21.5% (active) in the experiment with SF-295 CNS; 79.1% in the experiment with SF-539 CNS; 57.2% in the experiment on UACC-257 melanoma; 35.5% in the experiment with M14 melanoma. In addition, the growth in the experiment with HCT-15 colon was 28.1%.
For `CCCCN1CCN(c2ccc3nc(-c4ccc5nc(-c6ccc(OC)c(OC)c6)[nH]c5c4)[nH]c3c2)CC1`, the growth in the experiment on NCI-H23 lung is -66.1% (active); with HOP-62 NSCLC it was -1.2% (active); with NCI-H460 lung, -35% (active); in the experiment with HOP-92 NSCLC, 60.7%; in the experiment on NCI-H522 lung it was -36.8% (active); in the experiment on A549/ATCC NSCLC, 28.4%. The growth with 786-0 renal is -85.9% (active); in the experiment on DU-145 prostate, 2.42% (active); in the experiment on K-562 leukemia, -15.5% (active); in the experiment on MALME-3M melanoma it was -62.3% (active); in the experiment with MDA-MB-231 breast, -38.1% (active); in the experiment on RXF 393 renal it was -98.5% (active). In addition, the growth in the experiment with SF-268 CNS was 20.7%; in the experiment on SF-295 CNS, 10.6%; with SF-539 CNS it was -81.9% (active); with UACC-257 melanoma, -3.47% (active); with M14 melanoma it was -52.5% (active); with HCT-15 colon, 46.1%.

The record behind these values is PubChem BioAssay (NCI).
